Laboratory results as given in PubChem BioAssay AID1645872 (National Center for Advancing Translational Sciences (NCATS), 2021).
Records with an inconclusive call do not appear. Activity calls are given as the source filed them. Calls come from the whole dose curve; as a rule, active = well fitted inhibition curve with a large enough effect; inconclusive = small, poorly fitted or top-dose-only effect; inactive = flat fitted curve, though single readings scatter. Numbered stars: 1 amine (or outer) side, 2 acyl side, 3 side chain; on linkers, the order of the positions; unused ones are H or OH. Peptide text beside a SMILES is read from it. CO = O=C([*:1])[*:2]

molecular target: Papain (Carica papaya) (UniProt P00784); assay: Confirmatory qHTS assay for inhibitors of the protease papain; details: papain Z-FR-AMC cleavage, fluorescence; series mostly up to 49.8 µM
Sequence (P00784 whole entry, looked up): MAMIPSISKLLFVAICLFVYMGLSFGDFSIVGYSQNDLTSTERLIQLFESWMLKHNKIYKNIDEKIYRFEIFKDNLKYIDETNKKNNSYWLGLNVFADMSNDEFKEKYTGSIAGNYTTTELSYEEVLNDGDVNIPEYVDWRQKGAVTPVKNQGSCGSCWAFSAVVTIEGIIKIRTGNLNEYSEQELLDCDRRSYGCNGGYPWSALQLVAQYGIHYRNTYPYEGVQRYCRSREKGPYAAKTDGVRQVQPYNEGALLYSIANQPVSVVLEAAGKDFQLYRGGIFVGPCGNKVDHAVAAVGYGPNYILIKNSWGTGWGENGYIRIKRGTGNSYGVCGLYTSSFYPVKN
Excerpt: Principal Investigator: Sam Michael National Center for Advancing Translational Sciences, National Institutes of Health, Rockville, MD Current high-throughput screening (HTS) assay validation is often a manual process, though this can be enhanced by design-of-experiment approaches. An artificial intelligence-driven (AI/ML) assay optimization was developed as part of the NCATS A Specialized Platform for Innovative Research Exploration (ASPIRE) Initiative to accelerate preclinical drug discovery. We describe the development of an autonomous Cloud-based computational driven assay optimization system using the Kebotix adaptive optimization algorithm. The Kebotix Bayesian optimization algorithm identify and test the global optimum of the full 294 design-of-experiment (DOE) with a high optimization probability > 95%, and achieved a five-fold reduction in costs for reagents and lab supplies and HTE run-time. The proposed algorithm found suitable conditions for optimal assay performance. A cell-free assay for papain protease activity was chosen for proof-of-concept. This assay was ideal because its low cost and suitable for large amount of experiments, and previous NCATS experience would allow for historical comparisons. […] Described herein is the results of the papain qHTS assay.
PROTOCOL TABLE SEQUENCE No. (e.g., 1, 2, 3, etc.); PARAMETER (e.g., Cells, Incubation, Reagent, etc.); VALUE and DESCRIPTION. 1; Reagent; 3 uL; 4/3x Enzyme solution (working concentration of 5 nM) or 3 uL buffer 2; Compounds; 17 nL; library compounds and controls (working concentration of 169 nM - […]) 3; Time; 15 min; room temperature incubation 4; Reagent; 1 uL; 4x 2 uM Z-FR-AMC substrate 5; Centrifugation; 1000 rpm; 15 sec centrigure 6; Detection; Fluorescence Read 1; ViewLux plate reader 7; Time; 10 min; room temperature incubation 8; Detection; Fluorescence Read 2; ViewLux plate reader NOTES (numbers refer to Sequence numbers above; values are from representative experiments) 1; Dispense 3 uL of [4/3x] 5 nM Papain-buffer solution in medium-binding black solid-bottom Greiner plates (789176-F); columns 1-2 and […]. Dispense 3 uL of assay buffer (100 mM Na-acetate pH 5.5, 5 mM DL-Cysteine, 0.01% Tween20) to columns 3 and 4. 2; Compounds are single pin-transferred (17 nL) for a final concentration range of 0.664 nM - 39.2 uM. 3; Room temperature incubation. 4; Dispense 1 uL of [4x] 2 uM Z-FR-AMC substrate solution into the assay plate, columns 1 - 48. 5; Centrifuge the assay plate to remove bubbles. 6; Initial fluorescence signal (Read 1) is obtained using the ViewLux plate reader (PerkinElmer) equipped with a 340(30) nm excitation filter; 450(20) nm emission filter; 2 sec exposure time at energy set to 2000. 7; Room temperature incubation in the dark. 8; Final fluorescence signal (Read 2) is obtained using the ViewLux plate reader (PerkinElmer) equipped with a 340(30) nm excitation filter; 450(20) nm emission filter; 2 sec exposure time at energy set to 2000.

Row | SMILES | Potency
1 | N#Cc1nc(Nc2ccccc2)nc(NC2CCCC2)n1 | 81.4 nM (active)
2 | Cc1cccc(Nc2nc(C#N)nc(NC3CCCC3)n2)c1 | 64.7 nM (active)
3 | CC(C)C(NC(=O)C(CCCN=C(N)N)NC(=O)NC(Cc1ccccc1)C(=O)O)C(=O)NC(C=O)CCCN=C(N)N (stereo not drawn) ({Phe-CO}-Arg-Val-Arg-aldehyde; configuration not given here) | 12.9 nM (active)
4 | N#Cc1nc(Nc2ccc(F)cc2)nc(NC2CCCC2)n1 | 102 nM (active)
5 | N#Cc1nc(Nc2cc(F)cc(F)c2)nc(NC2CCCC2)n1 | 162 nM (active)
6 | O=c1oc(Cl)c(Cl)c2ccccc12 | inactive
7 | CC(=O)N[C@@H](CC(C)C)C(=O)N[C@@H](CC(C)C)C(=O)N[C@H](C=O)CCCN=C(N)N | 10.2 nM (active)
8 | N#Cc1nc(Nc2cccc(Cl)c2)nc(NC2CCCC2)n1 | 289 nM (active)
9 | N#Cc1nc(Nc2cccc(F)c2)nc(NC2CCCC2)n1 | 115 nM (active)
10 | COc1cccc(Nc2nc(C#N)nc(NC3CCCC3)n2)c1 | 57.6 nM (active)
11 | COc1ccc(Nc2nc(C#N)nc(NC3CCCC3)n2)cc1 | 102 nM (active)
12 | CC(C)C[C@H](NC(=O)[C@@H](NC(=O)N[C@@H](Cc1ccccc1)C(=O)O)[C@H]1CCN=C(N)N1)C(=O)N[C@H](C=O)Cc1ccccc1 | 10.2 nM (active)
13 | CCOc1nc(C#N)nc(N2CCCCC2)n1 | 182 nM (active)
